Lamin A splicing – LMNA splicing modulation. HeLa LMNA splicing GFP/RFP minigene ratio, 48 h. Potency, µM (doses to about 46.1 µM), for the others: at the highest dose ratio change, negative = inhibition, most hits filed as inhibitors. 200,000 compounds, 0.01% hits; active means well fitted inhibition curve with a large enough effect in the signal ratio, with a control signal flat, not every such curve was filed as active; inconclusive means small, poorly fitted or top-dose-only effect, or effect the other way, or a change in a side signal; the % refers to the signal ratio
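Read-out is the ratio of GFP to DsRed2 object intensity, acquired by 488 nm laser-scanning cytometry on HeLa lamin A-EGFP minigene reporter cells. Compound incubation 48 hrs at 37 °C in Opti-MEM with 2% FBS; DMSO 0.5% final.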
KinaseGlo FLuc – counter-screen: inhibitors of Kinase-Glo firefly luciferase. Kinase-Glo luciferase, ATP luminescence, 8 min. Q27757. 200,000 compounds, 0.28% hits. Potency, µM (highest dose often 38.3 µM), inactives show top-dose activity change, negative = inhibition, hits mostly inhibitors. AID 1379; further: nearly all actives have a fitted effect of over 60% in size
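Light output from Kinase-Glo luciferase with luciferin and 10 uM ATP in 50 mM imidazole pH 7.2, KCl, MgCl2, Tween 20, BSA; compound pin-delivered, 8-min ambient incubation, then luminescence read.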
HPGD inh – blocks human HPGD enzyme activity | 150,000 compounds, 4.3% hits | Potency, µM, for the others: at the highest dose activity change, negative = inhibition, hits mostly inhibitors | purified HPGD, NADH fluorescence kinetic, PGE2 substrate; active means well fitted inhibition curve with a large enough effect, not every such curve was filed as active; inconclusive means small, poorly fitted or top-dose-only effect, or another doubt; inactive means no such curve, though single readings can be large or run the other way
Target sequence (P15428 whole entry, looked up): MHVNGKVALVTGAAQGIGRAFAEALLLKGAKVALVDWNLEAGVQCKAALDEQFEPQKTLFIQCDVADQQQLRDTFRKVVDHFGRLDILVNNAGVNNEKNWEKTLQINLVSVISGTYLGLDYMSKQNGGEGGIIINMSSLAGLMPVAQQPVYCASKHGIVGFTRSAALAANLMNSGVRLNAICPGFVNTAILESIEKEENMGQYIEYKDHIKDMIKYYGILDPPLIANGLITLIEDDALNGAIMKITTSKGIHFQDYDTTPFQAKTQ
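20 nM HPGD preincubated 15 min at room temperature with compound in 50 mM Tris-HCl pH 8, 0.01% Tween 20. Started with 1 mM NAD+ and 30 uM prostaglandin E2; NADH fluorescence (360/450 nm) read 5 times over 30-s intervals, last minus first.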
ALDH1A1 inh – blocks purified human ALDH1A1 activity | AID 1030 | P00352 | Purified ALDH1A1, NADH fluorescence, propionaldehyde substrate | 220,000 compounds, 7.3% hits | Potency, µM (highest dose often 75.3 µM), without a hit: at the top dose activity, negative = inhibition, actives largely listed as inhibitors; active means well fitted inhibition curve with a large enough effect, not every such curve was filed as active; inconclusive means small, poorly fitted or top-dose-only effect, or another doubt; inactive means no such curve, though single readings can be large or run the other way;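 further: plate controls were no enzyme wells and a reference inhibitor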
Target sequence (P00352 whole entry, looked up): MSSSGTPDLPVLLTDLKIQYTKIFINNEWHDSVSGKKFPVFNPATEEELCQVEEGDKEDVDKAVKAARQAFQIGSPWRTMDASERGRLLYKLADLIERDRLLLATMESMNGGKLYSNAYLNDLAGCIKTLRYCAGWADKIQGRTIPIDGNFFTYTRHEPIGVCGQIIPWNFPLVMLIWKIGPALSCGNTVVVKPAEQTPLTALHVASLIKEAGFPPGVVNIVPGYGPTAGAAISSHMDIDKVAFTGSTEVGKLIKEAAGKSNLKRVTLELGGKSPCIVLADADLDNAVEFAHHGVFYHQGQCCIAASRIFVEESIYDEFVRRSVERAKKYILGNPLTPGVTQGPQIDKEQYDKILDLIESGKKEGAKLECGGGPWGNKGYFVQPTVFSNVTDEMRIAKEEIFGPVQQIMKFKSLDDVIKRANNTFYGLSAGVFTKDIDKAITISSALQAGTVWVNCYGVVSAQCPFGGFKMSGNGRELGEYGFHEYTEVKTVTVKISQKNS
IMPase Li inh – cell-permeable IMPase inhibitors with lithium potentiation; CHO-M1 cells, IP1 TR-FRET (IP-One), carbachol + lithium; 210,000 compounds, 0.35% hits; Potency, µM (top dose mostly 59.4 µM), for the others: top-dose activity, negative = IMPase inhibition, usual class: inhibitors;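 further: IP1 builds up when IMPase is blocked and the TR-FRET signal falls; plate controls were basal vehicle for no effect and high inhibitor control for full effect; nearly all actives have a fitted effect of over 50% in size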
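Lithium-sensitised IP1 accumulation assay; M1-expressing CHO cells treated 30 min at 37C with compound. Competitive antibody detection by time-resolved FRET followed a 10 min room-temperature lysis step.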
* marks the source's active call; other numbers are inactive results; u = inconclusive; x = no result shown; ! = a repeat was not active; [ ] = dose if it differs, or a comment. This is a sample that favours compounds with a hit; in the whole collection about 9% have one here. Unless noted, the call rests on the fitted dose curve; in most records, active means well fitted curve in the direction sought with a large enough effect; inconclusive means small, poorly fitted or top-dose-only effect, or another doubt; inactive means no such curve, though single readings can be large; an effect the other way counts as inactive or inconclusive. Unless noted, on the % scale 0 is the no-effect control and ±100 the full control effect; potency means the concentration at half of the fitted maximal effect.

SMILES | Lamin A splicing | KinaseGlo FLuc | HPGD inh | ALDH1A1 inh | IMPase Li inh
COc1cc(C(=O)NCC2CCCO2)cc(OC)c1OC (stereo not drawn) | -13.0% | -2.6% | -0.2% | 9.5% | -5.9%
C#CCOCCOCCOCCNc1nc(N2CCN(C(=O)[C@H](CCCCN)n3cc([C@@H](N)CO)nn3)CC2)nc(N2CCN(C(=O)[C@H](Cc3cc4ccccc4[nH]3)n3cc([C@@H](N)CC(C)C)nn3)CC2)n1 | x | x | x | -6.8% | -14.8%
O=C(NC1CCCC1)c1ccc(CNc2c(N3CCOCC3)c(=O)c2=O)cc1 | 11.5% | -0.7% | 7.94µM* | 5.2% | -1.1%[38.3 µM]
CCOc1ccc(C(=O)NN2C(=O)C3C4C=CC(O4)C3C2=O)cc1 (stereo not drawn) | 6.7% | 0.7% | 7.6% | 12.6µM* | 14.8%[38.3 µM]
Cc1cc(N2CCN(Cc3cn(C)nc3-c3ccccc3F)CC2)cc(C)n1 | 7.0%[46 µM] | -1.2% | x | u | 2.7%
O=C(COC(=O)C1CC2C=CC1C2)NCc1ccccc1Cl (stereo not drawn) | 13.2% | 14.7% | -14.1% | -4.0% | 0.3%
CCOc1ccccc1NC(=O)N1CC(CC)Oc2ccccc21 (stereo not drawn) | 12.5%[46 µM] | x | x | x | x
CN1CC(c2ccc(Cl)c(Cl)c2)[C@@]2(COc3ccccc3C2=O)[C@@]12C(=O)Nc1ccccc12 (stereo partly drawn) | u | 6.4% | -6.4% | 0.6% | 8.3%
CCOc1cc(C(=S)N2CCOCC2)ccc1OS(=O)(=O)c1ccccc1[N+](=O)[O-] | u | -1.5% | 15.8µM* | -0.9% | -9.2%
CCOc1cc(C(=O)N2CCN(C/C=C/c3ccccc3)CC2)cc(OCC)c1OCC | -0.7% | 0.6% | -3.1% | 1.3% | -9.7%[38.3 µM]
CC1=C(C(=O)N(C)C)C(c2ccc(C)s2)NC(=S)N1 (stereo not drawn) | 17.9%[46 µM] | -3.9% | x | 25.1µM* | -9.9%
O=[N+]([O-])c1ccc(-n2nnnc2CN2CCCCC2)cc1 | x | -1.0% | x | 20µM* | 2.6%
CCC(=O)Nc1sc2c(c1C(=O)N(C)C)CCCCC2 | -4.9% | -1.0% | 2.5% | u | -2.9%
Cc1cc(C)cc(Oc2nc(-c3ccccc3)cc(C)c2S(C)(=O)=O)c1 | u | -3.8% | u | 14.1µM* | 38.6%[38.3 µM]
Cc1cccc(C(C(N)=O)c2ncc(C(F)(F)F)cc2Cl)c1 (stereo not drawn) | 6.7%[46 µM] | 2.2% | x | 0.7% | -2.3%
O=S(=O)(c1cccs1)N1CCN(S(=O)(=O)c2cccs2)CC1 | u | 1.6% | x | 4.7% | 2.6%
CCOc1ccc(N2C(=O)CC(NCCNc3ccc([N+](=O)[O-])cn3)C2=O)cc1 (stereo not drawn) | 15.1%[46 µM] | 0.0% | x | 0.891µM* | 5.9%
COc1ccc(C(C)=O)cc1COC(=O)c1cc(C)oc1C | -0.5% | 1.7% | -9.1% | 17.8µM* | -6.3%[38.3 µM]
Cc1ccc(Nc2nc(CSc3nnnn3C)cs2)cc1 | -24.7% | 1.3% | -17.4% | u | -5.3%
COc1ccc(N2C(=O)C3CC(C)=C(C)CC3C2=O)c(OC)c1 (stereo not drawn) | 0.5% | 3.4% | -2.9% | 10.0% | -11.9%[38.3 µM]
Cn1c(CC(=O)c2ccc(Br)cc2)[n+](C)c2ccccc21 | 1.5%[46 µM] | 0.1% | x | 7.6% | 2.2%
CCC(=S)/C=C1\Sc2ccc3ccccc3c2N1CCCS(=O)(=O)O | 15.9% | -8.0% | 31.6µM* | -2.8% | -10.2%[38.3 µM]
COc1ccc(CNC(=O)c2cnccn2)cc1 | 0.6% | 1.4% | -25.4% | 6.2% | 11.7%[38.3 µM]
Cc1ccccc1Nc1nc(N)nc(COC(=O)c2cccc(S(=O)(=O)NCc3ccccc3)c2)n1 | -8.9% | -0.9% | 28.2µM* | 11.0% | 10.4%
COCCOC(=O)C1=C(C)NC(=O)NC1c1ccc(-c2ccc(F)cc2)o1 (stereo not drawn) | u | 1.9% | x | u | -0.8%
SMILES | Lamin A splicing | KinaseGlo FLuc | HPGD inh | ALDH1A1 inh | IMPase Li inh
COc1cc(NS(C)(=O)=O)ccc1Nc1c2ccccc2nc2ccccc12 | u | -4.8% | u | u | 34.1%
COc1cc(OC)cc(C(=O)Nc2nnc(Cc3ccc(OC)c(OC)c3)s2)c1 | x | 1.3% | x | 3.9% | u
CC(C)(C)c1[nH]nc2c1C(Cc1ccccc1)C(C#N)=C(N)O2 (stereo not drawn) | -14.7% | 2.5% | -7.7% | -4.5% | 37.0%[38.3 µM]
COC(=O)c1ccc(C(NC(=O)OCc2ccccc2)/C(I)=C/[C@@H](C)C(=O)Nc2ccccc2)cc1 (stereo partly drawn) | x | -1.0% | -24.7% | 3.3% | 2.7%
CCC(OC(=O)c1nsc(Cl)c1Cl)C(=O)NCc1ccco1 (stereo not drawn) | 6.5% | -1.8% | 10µM* | u | 18.3%[38.3 µM]
CC(C)(C)C1CCC2(CC1)C(C#N)=C(SCC(=O)NC1CCCCC1)NC(=O)C2C#N (stereo not drawn) | u | -6.8% | -14.2% | u | 5.7%[38.3 µM]
CC1CCN(Cc2c(C#N)c3ccccc3n2C)CC1 | 2.5% | -2.4% | -2.3% | 31.6µM* | -0.2%[38.3 µM]
COC(=O)C1=C(C)OC(N)=C(C#N)C1c1cc2cccc(C)c2nc1Cl (stereo not drawn) | x | 3.3% | x | 28.2µM* | 10.1%
COc1ccc2nc(NC(=O)CSc3nnc(N)s3)sc2c1 | -10.1% | -0.4% | -11.8% | 1.7% | -3.4%
CCCn1c(O)c(N=NC(=O)c2cccnc2)c2cc(Br)ccc21 | x | x | x | 1.12µM* | x
Nc1c(C(=O)NC2CC2)sc2nc3c(c(-c4ccco4)c12)CC/C3=C/c1ccco1 | 1.9% | -12.9% | 15.8µM* | 15.8µM* | 3.6%
CC(C)(C)C1CCc2c(sc(NC(=O)CSc3ncn[nH]3)c2C#N)C1 (stereo not drawn) | u | 0.6% | 14.1µM* | 8.91µM* | -0.9%
CSCCC(NC(=O)OC(C)(C)C)C(=O)Oc1ccc2c(=O)c(-c3ccc4c(c3)OCCO4)coc2c1 (stereo not drawn) | u | -0.5% | -16.0% | 25.1µM* | -7.4%[38.3 µM]
CCOC(=O)c1cc2n(c1/N=C/N(C)C)-c1ccccc1C2=O | 16.4% | -3.0% | -13.7% | 17.8µM* | -28.2%[38.3 µM]
CN(C)S(=O)(=O)c1ccc(Nc2nc(C3CC3)nc3c2nnn3Cc2ccccc2Cl)cc1 | u | 5.4% | u | u | -3.1%
COc1ccc(/C=C/C(=O)c2ccc(O)cc2O)cc1 | u | -9.7% | 31.6µM* | u | 32.9%
COc1ccc(-c2c(C)c3ccc(OCC(C)=O)cc3oc2=O)cc1 | u | -1.0% | x | u | -7.2%
Cc1c(C)n(CCc2c[nH]c3ccccc23)ccc1=O | u | 1.8% | x | 1.2% | -9.2%
CCOC(=O)c1c(C)c(C(=O)N2CCN(c3ccccc3)CC2)c(C)n1C | x | 1.8% | x | -3.9% | -10.1%
CCN1CCN(C(=O)c2sc3nc(C)nc(N4CCC(C)CC4)c3c2C)CC1 | 16.3% | -1.1% | -4.3% | -9.1% | 28.5%[38.3 µM]
C=CCSC1=C(C#N)C(c2ccc(C(C)C)cc2)CC(=O)N1 (stereo not drawn) | -6.2% | 16.0% | -14.5% | 28.2µM* | 20.8%[38.3 µM]
CC1=C(C(=O)O)N2C(=O)[C@@H](NC(=O)[C@@H](N)c3ccc(O)cc3)[C@@H]2SC1 | u | -1.3%[17.1 µM] | -17.9% | -10.8%[20.9 µM] | 3.3%
CN(C)/C=C/C1=CC(=O)CC(C)(C)C1 | 5.6%[9.22 µM] | -1.0% | x | 8.91µM* | -7.5%
CCOC(=O)c1ccc(NS(=O)(=O)CC)cc1 | -12.0% | 2.7% | 14.1µM* | 5.0% | -1.2%[38.3 µM]
COc1ccc2ccccc2c1/C=C\C(=O)c1ccccc1 | x | -3.5%[7.66 µM] | -1.9% | 1.1%[13.5 µM] | -1.0%

Screening data as filed in PubChem.
